# Measurements taken from PubChem BioAssay AID1159580 (chemical genetic matrix, 2015).
# Where “and” joins values, the source holds several entries; their conditions need not be identical. Equal values may be shown once. Out of some 5,500 compounds screened, about 2,000 (36%) were called active. Inconclusive results (about 18%) are left out. Some of the results follow. Unmarked numbers belong to inactive results. No stated cut-off is given here; in the data, active means normalized growth mostly below about 0.91 (no sharp cut-off); inconclusive means no clear call, values can overlap the other calls; inactive means mostly above about 0.92.
# Experiment: chemical genetic growth profiling, strain panel (AID 1159580);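 further: tested at 20 µM; growth read once vehicle control cultures reached saturation at 30 °C; 1 = growth at the plate median or of vehicle wells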
# Conditions: S. cerevisiae deletion strains, growth OD
smiles,measurement,setting,value
CC(C)c1c(O)ccc2c1CCC1[C@@](C)(CO)CCC[C@]21C (stereo partly specified),normalized growth,"locus YAL013W, strain DEP1, stronger effect = lower value",0.978
same,normalized growth,"locus YAL021C, strain ccr4, stronger effect = lower value",1.01
same,normalized growth,"locus YAL026C, strain drs2, stronger effect = lower value",1.01
same,normalized growth,"locus YAL030W, strain snc1, stronger effect = lower value",1.01
same,normalized growth,"locus YBL061C, strain skt5, stronger effect = lower value",1.01
same,normalized growth,"locus YBR009C, strain hhf1, stronger effect = lower value",1.04
same,normalized growth,"locus YBR021W, strain FUR4, stronger effect = lower value",0.945
same,normalized growth,"locus YBR023C, strain chs3, stronger effect = lower value",1.03
same,normalized growth,"locus YBR171W, strain sec66, stronger effect = lower value",1.02
same,normalized growth,"locus YBR229C, strain ROT2, stronger effect = lower value",0.958
same,normalized growth,"locus YBR231C, strain swc5, stronger effect = lower value",1.02
same,normalized growth,"locus YBR279W, strain paf1, stronger effect = lower value",1.02
same,normalized growth,"locus YCL011C, strain gbp2, stronger effect = lower value",1.02
same,normalized growth,"locus YCL016C, strain dcc1, stronger effect = lower value",1.02
same,normalized growth,"locus YCL029C, strain bik1, stronger effect = lower value",0.941
same,normalized growth,"locus YCL069W, strain vba3, stronger effect = lower value",1.02
same,normalized growth,"locus YCR088W, strain abp1, stronger effect = lower value",1.02
same,normalized growth,"locus YDL005C, strain med2, stronger effect = lower value",1.02
same,normalized growth,"locus YDL035C, strain GPR1, stronger effect = lower value",0.964
same,normalized growth,"locus YDL040C, strain nat1, stronger effect = lower value",1.01
same,normalized growth,"locus YDL074C, strain BRE1, stronger effect = lower value",0.834
same,normalized growth,"locus YDL101C, strain DUN1, stronger effect = lower value",0.947
same,normalized growth,"locus YDL134C, strain PPH21, stronger effect = lower value",0.911
same,normalized growth,"locus YDL185W, strain tfp1, stronger effect = lower value",0.975
same,normalized growth,"locus YDL192W, strain arf1, stronger effect = lower value",0.92
same,normalized growth,"locus YDR001C, strain nth1, stronger effect = lower value",1.01
same,normalized growth,"locus YDR069C, strain doa4, stronger effect = lower value",1
same,normalized growth,"locus YDR101C, strain arx1, stronger effect = lower value",0.967
same,normalized growth,"locus YDR137W, strain rgp1, stronger effect = lower value",0.885
same,normalized growth,"locus YDR150W, strain NUM1, stronger effect = lower value",0.983
same,normalized growth,"locus YDR159W, strain sac3, stronger effect = lower value",1.02
same,normalized growth,"locus YDR162C, strain NBP2, stronger effect = lower value",0.79 (active)
same,normalized growth,"locus YDR195W, strain ref2",1.05
same,normalized growth,"locus YDR297W, strain sur2, stronger effect = lower value",1.02
same,normalized growth,"locus YDR318W, strain mcm21, stronger effect = lower value",0.911 (active)
same,normalized growth,"locus YDR334W, strain swr1, stronger effect = lower value",1.03
same,normalized growth,"locus YDR335W, strain msn5, stronger effect = lower value",1.03
same,normalized growth,"locus YDR388W, stronger effect = lower value",0.957
same,normalized growth,"locus YDR392W, strain spt3, stronger effect = lower value",0.991
same,normalized growth,"locus YDR502C, strain sam2, stronger effect = lower value",0.898 (active)
same,normalized growth,"locus YEL003W, strain gim4, stronger effect = lower value",1.01
same,normalized growth,"locus YEL037C, strain rad23, stronger effect = lower value",1.02
same,normalized growth,"locus YEL061C, strain CIN8 (second series), stronger effect = lower value",1.03
same,normalized growth,"locus YEL061C, strain CIN8, stronger effect = lower value",0.971
same,normalized growth,"locus YER015W, strain faa2, stronger effect = lower value",1.02
same,normalized growth,"locus YER016W, strain bim1, stronger effect = lower value",1.01
same,normalized growth,"locus YER110C, stronger effect = lower value",0.971
same,normalized growth,"locus YER111C, strain swi4, stronger effect = lower value",1.04
same,normalized growth,"locus YER155C, strain BEM2 (second series), stronger effect = lower value",1.03
same,normalized growth,"locus YER155C, strain BEM2, stronger effect = lower value",0.966
same,normalized growth,"locus YER167W, strain BCK2, stronger effect = lower value",0.949
same,normalized growth,"locus YFR010W, strain ubp6, stronger effect = lower value",1.03
same,normalized growth,"locus YGL078C, strain dbp3, stronger effect = lower value",0.961
same,normalized growth,"locus YGL086W, strain mad1, stronger effect = lower value",0.898 (active)
same,normalized growth,"locus YGL167C, strain pmr1, stronger effect = lower value",1.01
same,normalized growth,"locus YGL173C, strain kem1, stronger effect = lower value",1.02
same,normalized growth,"locus YGL227W, strain vid30, stronger effect = lower value",1.02
same,normalized growth,"locus YGL240W, strain doc1, stronger effect = lower value",1.01
same,normalized growth,"locus YGL248W, strain PDE1, stronger effect = lower value",0.924
same,normalized growth,"locus YGL253W, strain hxk2, stronger effect = lower value",1.01
same,normalized growth,"locus YGR078C, strain PAC10, stronger effect = lower value",0.889
same,normalized growth,"locus YGR135W, strain pre9, stronger effect = lower value",0.93
same,normalized growth,"locus YGR252W, strain gcn5, stronger effect = lower value",0.88
same,normalized growth,"locus YHR013C, strain ard1, stronger effect = lower value",1.03
same,normalized growth,"locus YHR027C, strain rpn1, stronger effect = lower value",1.03
same,normalized growth,"locus YHR030C, strain SLT2, stronger effect = lower value",1.04
same,normalized growth,"locus YHR079C, strain IRE1 (second series), stronger effect = lower value",0.96
same,normalized growth,"locus YHR079C, strain IRE1, stronger effect = lower value",1.07
same,normalized growth,"locus YHR094C, strain hxt1, stronger effect = lower value",0.958
same,normalized growth,"locus YHR129C, strain ARP1, stronger effect = lower value",0.949
same,normalized growth,"locus YHR142W, strain chs7, stronger effect = lower value",1.01
same,normalized growth,"locus YHR200W, strain rpn10, stronger effect = lower value",0.931
same,normalized growth,"locus YIL066C, strain RNR3, stronger effect = lower value",0.94
same,normalized growth,"locus YIL073C, strain SPO22, stronger effect = lower value",0.871
same,normalized growth,"locus YIL125W, strain kgd1, stronger effect = lower value",0.973
same,normalized growth,"locus YIR030C, strain dcg1, stronger effect = lower value",0.954
same,normalized growth,"locus YJL092W, strain hpr5, stronger effect = lower value",1.01
same,normalized growth,"locus YJL095W, strain BCK1 (second series), stronger effect = lower value",1
same,normalized growth,"locus YJL095W, strain BCK1, stronger effect = lower value",0.811 and 1.03
same,normalized growth,"locus YJL115W, strain asf1, stronger effect = lower value",1.03
same,normalized growth,"locus YJL129C, strain trk1, stronger effect = lower value",0.961
same,normalized growth,"locus YJL134W, strain LCB3, stronger effect = lower value",0.973
same,normalized growth,"locus YJL154C, strain vps35, stronger effect = lower value",1.01
same,normalized growth,"locus YJL164C, strain tpk1, stronger effect = lower value",1.02
same,normalized growth,"locus YJL166W, strain qcr8, stronger effect = lower value",1.01
same,normalized growth,"locus YJL168C, strain set2, stronger effect = lower value",0.957
same,normalized growth,"locus YJL187C, strain SWE1 (second series), stronger effect = lower value",0.918
same,normalized growth,"locus YJR066W, strain TOR1, stronger effect = lower value",1.01
same,normalized growth,"locus YKL009W, strain mrt4, stronger effect = lower value",0.91
same,normalized growth,"locus YKL068W, stronger effect = lower value",0.965
same,normalized growth,"locus YKL085W, strain MDH1 (second series), stronger effect = lower value",0.961
same,normalized growth,"locus YKL085W, strain MDH1, stronger effect = lower value",0.961
same,normalized growth,"locus YKL160W, strain elf1, stronger effect = lower value",1.02
same,normalized growth,"locus YKL190W, strain CNB1, stronger effect = lower value",0.979
same,normalized growth,"locus YKR001C, strain vps1, stronger effect = lower value",0.895 (active)
same,normalized growth,"locus YKR026C, strain gcn3, stronger effect = lower value",1.02
same,normalized growth,"locus YKR091W, strain srl3, stronger effect = lower value",1.01
same,normalized growth,"locus YLL001W, strain dnm1, stronger effect = lower value",1.01
same,normalized growth,"locus YLL026W, stronger effect = lower value",1.01
same,normalized growth,"locus YLL041C, strain sdh2, stronger effect = lower value",1.03
same,normalized growth,"locus YLR027C, strain aat2, stronger effect = lower value",0.999
same,normalized growth,"locus YLR039C, strain RIC1, stronger effect = lower value",0.443 (active)
same,normalized growth,"locus YLR058C, strain SHM2, stronger effect = lower value",0.944
same,normalized growth,"locus YLR102C, strain apc9, stronger effect = lower value",0.959
same,normalized growth,"locus YLR113W, strain HOG1, stronger effect = lower value",0.996
same,normalized growth,"locus YLR221C, strain rsa3, stronger effect = lower value",1.01
same,normalized growth,"locus YLR258W, strain gsy2, stronger effect = lower value",1.03
same,normalized growth,"locus YLR262C, strain YPT6 (second series), stronger effect = lower value",0.842 (active)
same,normalized growth,"locus YLR262C, strain YPT6, stronger effect = lower value",0.397 (active)
same,normalized growth,"locus YLR268W, strain sec22, stronger effect = lower value",0.926
same,normalized growth,"locus YLR320W, strain mms22, stronger effect = lower value",1.01
same,normalized growth,"locus YLR330W, strain CHS5, stronger effect = lower value",0.951
same,normalized growth,"locus YLR342W, strain FKS1, stronger effect = lower value",1.01
same,normalized growth,"locus YLR357W, strain rsc2, stronger effect = lower value",1.08
same,normalized growth,"locus YLR370C, strain arc18, stronger effect = lower value",1.03
same,normalized growth,"locus YLR371W, strain rom2, stronger effect = lower value",0.97
same,normalized growth,"locus YLR384C, strain iki3, stronger effect = lower value",1.03
same,normalized growth,"locus YLR418C, strain cdc73, stronger effect = lower value",0.725 (active)
same,normalized growth,"locus YML016C, strain PPZ1, stronger effect = lower value",0.97
same,normalized growth,"locus YML032C, strain rad52, stronger effect = lower value",0.909
same,normalized growth,"locus YML120C, strain ndi1, stronger effect = lower value",1.02
same,normalized growth,"locus YML124C, strain tub3, stronger effect = lower value",0.959
same,normalized growth,"locus YMR058W, strain fet3, stronger effect = lower value",1.02
same,normalized growth,"locus YMR078C, strain ctf18, stronger effect = lower value",0.928
same,normalized growth,"locus YMR125W, strain sto1, stronger effect = lower value",1.03
same,normalized growth,"locus YMR129W, stronger effect = lower value",1.02
same,normalized growth,"locus YMR205C, strain PFK2, stronger effect = lower value",1.01
same,normalized growth,"locus YMR223W, strain ubp8, stronger effect = lower value",0.914
same,normalized growth,"locus YMR231W, strain pep5, stronger effect = lower value",1.04
same,normalized growth,"locus YMR307W, strain GAS1, stronger effect = lower value",0.7
same,normalized growth,"locus YNL067W, strain RPL9B, stronger effect = lower value",0.939
same,normalized growth,"locus YNL071W, strain lat1, stronger effect = lower value",1.02
same,normalized growth,"locus YNL183C, strain NPR1, stronger effect = lower value",0.994
same,normalized growth,"locus YNL209W, strain ssb2, stronger effect = lower value",1.02
same,normalized growth,"locus YNL233W, strain BNI4, stronger effect = lower value",0.885
same,normalized growth,"locus YNL248C, strain rpa49, stronger effect = lower value",1.04
same,normalized growth,"locus YNL250W, strain rad50, stronger effect = lower value",0.965
same,normalized growth,"locus YNL271C, strain bni1, stronger effect = lower value",0.961
same,normalized growth,"locus YNL298W, strain CLA4, stronger effect = lower value",0.951
same,normalized growth,"locus YNL307C, strain MCK1, stronger effect = lower value",0.885 (active)
same,normalized growth,"locus YNL322C, strain KRE1 (second series), stronger effect = lower value",1.03
same,normalized growth,"locus YNR049C, strain mso1, stronger effect = lower value",1.01
same,normalized growth,"locus YNR052C, strain pop2, stronger effect = lower value",0.92
same,normalized growth,"locus YOL012C, strain htz1",1.16
same,normalized growth,"locus YOL147C, strain pex11, stronger effect = lower value",0.942
same,normalized growth,"locus YOR001W, strain rrp6, stronger effect = lower value",1.02
same,normalized growth,"locus YOR061W, strain CKA2, stronger effect = lower value",0.964
same,normalized growth,"locus YOR069W, strain VPS5, stronger effect = lower value",0.965
same,normalized growth,"locus YOR070C, strain gyp1, stronger effect = lower value",1.01
same,normalized growth,"locus YOR080W, strain dia2, stronger effect = lower value",1.02
same,normalized growth,"locus YOR083W, strain WHI5, stronger effect = lower value",1.02
same,normalized growth,"locus YOR106W, strain vam3, stronger effect = lower value",1.04
same,normalized growth,"locus YOR136W, strain idh2, stronger effect = lower value",0.966
same,normalized growth,"locus YOR144C, strain elg1, stronger effect = lower value",0.961
same,normalized growth,"locus YOR184W, strain ser1, stronger effect = lower value",0.778 (active)
same,normalized growth,"locus YOR231W, strain MKK1, stronger effect = lower value",1.03
same,normalized growth,"locus YOR265W, strain rbl2, stronger effect = lower value",1
same,normalized growth,"locus YOR270C, strain vph1, stronger effect = lower value",1.01
same,normalized growth,"locus YOR290C, strain snf2, stronger effect = lower value",1.04
same,normalized growth,"locus YOR316C, strain cot1, stronger effect = lower value",0.956
same,normalized growth,"locus YPL051W, strain arl3, stronger effect = lower value",1.02
same,normalized growth,"locus YPL055C, strain LGE1, stronger effect = lower value",0.887
same,normalized growth,"locus YPL078C, strain atp4, stronger effect = lower value",1.04
same,normalized growth,"locus YPL106C, strain sse1, stronger effect = lower value",1.07
same,normalized growth,"locus YPL240C, strain hsp82, stronger effect = lower value",1.01
same,normalized growth,"locus YPL256C, strain CLN2, stronger effect = lower value",1.08
same,normalized growth,"locus YPR119W, strain clb2, stronger effect = lower value",0.948
same,normalized growth,"locus YPR141C, strain kar3, stronger effect = lower value",0.955
same,normalized growth,"locus YPR163C, strain tif3, stronger effect = lower value",0.883 (active)
same,normalized growth,"locus YPR167C, strain met16, stronger effect = lower value",0.953
same,normalized growth,"strain wtn01, stronger effect = lower value",0.945
